Each structure is given as a SMILES string. For part of these data: Results with a measured potency or affinity are listed apart. Active and inactive are the calls of the source.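 The calls were made as follows, unless noted: active = normalized viability below 100% at a tested concentration; inactive = the rest.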

The target of experiment [1] is 6-phosphogluconate dehydrogenase, decarboxylating (Homo sapiens) (UniProt P52209). As to the kind of experiment: inhibition of human phosphogluconate dehydrogenase – biochemical, recombinant enzyme, NADPH absorbance, primary screen (AID 1159550;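 active = at least 20% inhibition of 6-phosphogluconate dehydrogenase activity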). Conditions: recombinant 6PGD, NADPH absorbance 341 nm; at 10 µM; stronger effect = higher value.
Chain of 6-phosphogluconate dehydrogenase, decarboxylating (Homo sapiens) (P52209 whole entry, looked up): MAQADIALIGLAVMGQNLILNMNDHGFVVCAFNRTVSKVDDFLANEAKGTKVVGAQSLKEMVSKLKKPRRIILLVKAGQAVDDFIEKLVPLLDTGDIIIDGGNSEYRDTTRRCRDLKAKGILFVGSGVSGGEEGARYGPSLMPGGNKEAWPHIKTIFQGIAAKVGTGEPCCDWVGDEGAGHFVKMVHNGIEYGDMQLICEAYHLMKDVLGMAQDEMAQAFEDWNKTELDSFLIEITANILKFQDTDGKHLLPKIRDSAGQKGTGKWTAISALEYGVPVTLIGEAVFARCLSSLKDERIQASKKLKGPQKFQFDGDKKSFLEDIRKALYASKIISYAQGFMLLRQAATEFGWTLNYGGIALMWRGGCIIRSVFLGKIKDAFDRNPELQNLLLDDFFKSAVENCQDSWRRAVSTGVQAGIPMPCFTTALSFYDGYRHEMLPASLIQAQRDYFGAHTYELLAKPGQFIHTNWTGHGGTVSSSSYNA
Experiment [2] in a line: EMT-state selective cytotoxicity in co-culture – imaging, PC-3E GFP, TEM4-18 mCherry, primary screen (AID 1345086;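 active = compounds killing one labelled cell type while sparing the other, by normalised counts and ratio limits, not self-fluorescent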;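 as to all read-outs here: cells exposed to compound for 72 h before imaging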;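 as to red/green cell ratio (normalised): normalised mesenchymal count divided by normalised epithelial count so high means epithelial killing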). The note with it: PC-3E GFP / TEM4-18 mCherry co-culture, imaging cell counts, at 1 µM; for red/green cell ratio (normalised): actives lie on both sides, counts scaled to control wells, 1 = unselective.
Experiment [3] is described as follows: viability loss with induced miR-34 in A549 – imaging, A549 dox-inducible miR-34, nuclei and caspase counts, primary screen (AID 1347080;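 active = compounds whose cell count with miR-34 switched on is under 0.7 times the count with it off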). Conditions: A549 miR-34 inducible, Hoechst nuclei count, 48 h.
A short description of experiment [4]: MELAS cybrid and Rieske KO viability enhancers – cell-based, MELAS cybrids, Rieske KO mouse fibroblasts, CellTiter-Glo, primary screen (AID 1508586;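 active = mean z-score across replicates of 1.96 or higher in either the MELAS or the Rieske mutant cell line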;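 also: z relative to plate mean and SD of compound and empty wells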). Conditions: low glucose. On the technique in general: Cellular ATP, detected with luciferase, serves as a proxy for viable cell number.
A short description of experiment [5]: blockers of polyQ-driven CASP3 activation – cell-based (AID 1583). Conditions: polyglutamine-induced caspase-3 activation, cell assay; stronger effect = higher value;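 tested at 10 µM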.
Experiment [6] in a line: yeast 75Q aggregation reduction – 75Q-TubU reporter (AID 1593). Conditions: Yeast 75Q polyglutamine aggregation reporter.
Experiment [7] in a line: restoration of touch response, mutant HTT neurons – whole organism, C. elegans mechanosensory neurons, N-terminal huntingtin (AID 1599). The note with it: C. elegans polyQ-huntingtin mechanosensory neurons, stronger effect = higher value.
Experiment [8] is described as follows: blockers of cytochrome c efflux from mitochondria – biochemical, purified mitochondria (AID 1603).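 Also: mouse liver mitochondria challenged with calcium chloride; signal normalized to the plate average as 100%.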 The note with it: stronger effect = lower value.
Experiment [9] can be described thus: polyglutamine aggregate formation blockers (AID 1604). Conditions: polyglutamine-induced protein aggregation inhibition assay; stronger effect = higher value; tested at 2.5 µM.
The nature of experiment [10]: glutamate transport activators, MN-1 cells, MN-1 cell line (AID 1612).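 Also: tested at 1 µM final; 0% = mean of DMSO vehicle wells on each plate; positive means more glutamate uptake than control and negative means less.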 Conditions: MN-1 motor neuron cells, stronger effect = higher value.
Experiment [11] can be described thus: GFP-Q80 aggregate reduction, neuronal-like cells, cell-based, NGF-treated PC12, GFPQ80 (AID 1614).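 Also: lower means fewer inclusions and 0 means no inclusions at all.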 Conditions: PC12 NGF-treated GFP-polyQ80 inclusion reduction.
Experiment [12] in a line: 75Q-TubH aggregate inhibition, S. cerevisiae, yeast (AID 1616). The note with it: S. cerevisiae 75Q-TubH polyglutamine aggregation suppression; stronger effect = higher value.
Experiment [13] has as its target Mitogen-activated protein kinase 7 (Homo sapiens) (UniProt Q13164). As to the kind of experiment: Gal4-ERK5 driven luciferase induction – cell-based, HTS, primary screen (AID 1508626;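 active = luciferase signal above three times the same-plate solvent-only control wells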;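 also: luciferase driven by Gal4-ERK5 fusion binding five Gal4 sites before minimal TATA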). Conditions: HeLa Gal4-ERK5 transactivation, 18 h, at 5 µM, stronger effect = higher value.
A short description of experiment [14]: drug combination growth inhibition, ovarian cancer – cell-based, oncology-focused library, rucaparib conditional, profiling panel (AID 1508598). The note with it: patient-derived ovarian cancer cells, CellTiter-Glo viability, 144 h, stronger effect = lower value.
Setting [15] is: measured here: epithelial PC-3E GFP cell survival.
Where [16] appears, read: measured here: mesenchymal TEM4-18 mCherry cell survival.
[17] abbreviates: stronger effect = lower value, cell number ratio, induced over uninduced.
The mark [18] stands for this setting: measured here: relative caspase fold change +Dox/-Dox.
Where [19] appears, read: measured here: total cells with miR-34 induction, stronger effect = lower value.
[20] abbreviates: measured here: total cells without miR-34 induction.
Where [21] appears, read: MELAS cybrid survival, CellTiter-Glo 48 h, stronger effect = higher value.
Setting [22] is: Rieske KO mouse fibroblast survival, CellTiter-Glo 72 h.

Chain of Mitogen-activated protein kinase 7 (Homo sapiens) (Q13164 whole entry, looked up, the tested form may be a part): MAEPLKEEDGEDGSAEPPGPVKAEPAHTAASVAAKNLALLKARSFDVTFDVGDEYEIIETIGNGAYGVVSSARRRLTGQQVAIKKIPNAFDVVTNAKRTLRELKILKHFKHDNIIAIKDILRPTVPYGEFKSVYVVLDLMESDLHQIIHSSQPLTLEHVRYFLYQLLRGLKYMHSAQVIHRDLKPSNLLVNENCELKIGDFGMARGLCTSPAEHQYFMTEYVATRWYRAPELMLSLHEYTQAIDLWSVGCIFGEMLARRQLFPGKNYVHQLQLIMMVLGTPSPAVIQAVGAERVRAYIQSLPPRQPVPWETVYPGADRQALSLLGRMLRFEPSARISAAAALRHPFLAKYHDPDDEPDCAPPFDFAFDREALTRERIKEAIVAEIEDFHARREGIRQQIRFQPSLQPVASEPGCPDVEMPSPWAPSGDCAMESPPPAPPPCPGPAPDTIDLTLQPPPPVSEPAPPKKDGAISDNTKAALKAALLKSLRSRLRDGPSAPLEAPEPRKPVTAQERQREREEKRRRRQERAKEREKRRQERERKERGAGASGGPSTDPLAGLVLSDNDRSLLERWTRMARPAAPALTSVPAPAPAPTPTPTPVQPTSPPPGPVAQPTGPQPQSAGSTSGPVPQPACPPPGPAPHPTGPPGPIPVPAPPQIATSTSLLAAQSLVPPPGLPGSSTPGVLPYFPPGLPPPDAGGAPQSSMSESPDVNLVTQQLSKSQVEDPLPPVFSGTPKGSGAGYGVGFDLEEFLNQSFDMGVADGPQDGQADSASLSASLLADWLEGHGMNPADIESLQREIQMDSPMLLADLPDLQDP

By inhibition is commonly meant the change of the read-out against control, counted positive when it falls. For the compound `COc1ccc(-c2cc(=O)c3c(O)cc(O)cc3o2)cc1O`, the inhibition in [1] was 11.1% (inactive). The red/green cell ratio (normalised) in experiment [2] was 0.91 (inactive). For the same compound, the normalised cell number worked out at 1.34 in [2] (setting [15]) and 1.22 in experiment [2] (setting [16]). The results for the fold change in experiment [3] (setting [17]) and in [3] (setting [18]) were 0.906 (inactive) and 0.637, respectively. The cell count turned out to be 8940 in [3] (setting [19]) and 9870 in experiment [3] (setting [20]). Also, the z-score in experiment [4] (setting [21]) was -0.264 (inactive); in experiment [4] (setting [22]) it was 0.709.

Consider `O=C1C[C@@H](c2ccc(O)cc2)Oc2cc(O)cc(O)c21`, for which the results for the inhibition in experiment [5] and in experiment [1] were 11.6% and -3.37% (inactive), respectively. The score in [6] is 1.28. Besides, in experiment [7], the rescue above control is -15.8. For the same compound, the cytochrome c release ratio in experiment [8] is 1.08. Also, the inhibition of aggregation in [9] turned out to be 57.7%. This compound also registered a glutamate uptake change in experiment [10] of 9.95%. Also, in [11], the inclusion score was 2. The aggregation suppression score in experiment [12] was found to be 1.04. The red/green cell ratio (normalised) in experiment [2] was 1.16 (inactive). In addition, the values for the normalised cell number in [2] (setting [15]) and in [2] (setting [16]) were 0.96 and 1.12, respectively. Besides, in [13], the luciferase signal was 40 AU (inactive).

In general, viability refers to a read-out of living cells in per cent, often relative to untreated cells. In the case of `Cc1cc(O)c2c(c1)C(=O)c1cccc(O)c1C2=O`, the inhibition in experiment [1] is 2.69% (inactive). In addition, in experiment [2], the red/green cell ratio (normalised) is 1.03 (inactive). The normalised cell number in experiment [2] (setting [15]) came out at 0.99; in [2] (setting [16]) it was 1.02. In addition, the fold change in experiment [3] (setting [17]) was 0.938 (inactive); in experiment [3] (setting [18]), 0.889. For the same compound, the cell count in experiment [3] (setting [19]) was 10200; in experiment [3] (setting [20]), 10900. In addition, the z-score in experiment [4] (setting [21]) is -0.322 (inactive); in experiment [4] (setting [22]), 0.837. For the same compound, the viability is 120% (inactive) in experiment [14] (at 0.000305 µM, OCI-C5x cells, with rucaparib 10 µM, 100% = cells with rucaparib alone); 106% (inactive) in [14] (at 0.000305 µM, OCI-C5x cells, without rucaparib); 93.2% (active) in experiment [14] (at 0.000305 µM, OCI-P5x cells, with rucaparib 20 µM, 100% = cells with rucaparib alone); 92.5% (active) in experiment [14] (at 0.000305 µM, OCI-P5x cells, without rucaparib); 115% (inactive) in experiment [14] (at 0.00122 µM, OCI-C5x cells, with rucaparib 10 µM, 100% = cells with rucaparib alone); 113% (inactive) in experiment [14] (at 0.00122 µM, OCI-C5x cells, without rucaparib). For the same compound, the viability in experiment [14] (at 0.00122 µM, OCI-P5x cells, with rucaparib 20 µM, 100% = cells with rucaparib alone) was 92.4% (active); in experiment [14] (at 0.00122 µM, OCI-P5x cells, without rucaparib) it was 95.7% (active); in [14] (at 0.00488 µM, OCI-C5x cells, with rucaparib 10 µM, 100% = cells with rucaparib alone), 117% (inactive); in experiment [14] (at 0.00488 µM, OCI-C5x cells, without rucaparib) it was 112% (inactive); in experiment [14] (at 0.00488 µM, OCI-P5x cells, with rucaparib 20 µM, 100% = cells with rucaparib alone) it was 94.8% (active); in [14] (at 0.00488 µM, OCI-P5x cells, without rucaparib), 102% (inactive). For the same compound, the viability is 115% (inactive) in experiment [14] (at 0.0195 µM, OCI-C5x cells, with rucaparib 10 µM, 100% = cells with rucaparib alone); 103% (inactive) in [14] (at 0.0195 µM, OCI-C5x cells, without rucaparib); 104% (inactive) in experiment [14] (at 0.0195 µM, OCI-P5x cells, with rucaparib 20 µM, 100% = cells with rucaparib alone); 104% (inactive) in [14] (at 0.0195 µM, OCI-P5x cells, without rucaparib); 112% (inactive) in experiment [14] (at 0.0781 µM, OCI-C5x cells, with rucaparib 10 µM, 100% = cells with rucaparib alone); 113% (inactive) in experiment [14] (at 0.0781 µM, OCI-C5x cells, without rucaparib). The viability was 105% (inactive) in experiment [14] (at 0.0781 µM, OCI-P5x cells, with rucaparib 20 µM, 100% = cells with rucaparib alone); 107% (inactive) in [14] (at 0.0781 µM, OCI-P5x cells, without rucaparib); 102% (inactive) in [14] (at 0.313 µM, OCI-C5x cells, with rucaparib 10 µM, 100% = cells with rucaparib alone); 104% (inactive) in experiment [14] (at 0.313 µM, OCI-C5x cells, without rucaparib); 101% (inactive) in experiment [14] (at 0.313 µM, OCI-P5x cells, with rucaparib 20 µM, 100% = cells with rucaparib alone); 109% (inactive) in [14] (at 0.313 µM, OCI-P5x cells, without rucaparib). For the same compound, the viability is 114% (inactive) in [14] (at 1.25 µM, OCI-C5x cells, with rucaparib 10 µM, 100% = cells with rucaparib alone); 118% (inactive) in experiment [14] (at 1.25 µM, OCI-C5x cells, without rucaparib); 111% (inactive) in experiment [14] (at 1.25 µM, OCI-P5x cells, with rucaparib 20 µM, 100% = cells with rucaparib alone); 109% (inactive) in experiment [14] (at 1.25 µM, OCI-P5x cells, without rucaparib); 121% (inactive) in [14] (at 5 µM, OCI-C5x cells, with rucaparib 10 µM, 100% = cells with rucaparib alone); 114% (inactive) in experiment [14] (at 5 µM, OCI-C5x cells, without rucaparib). The viability is 97.2% (active) in experiment [14] (at 5 µM, OCI-P5x cells, with rucaparib 20 µM, 100% = cells with rucaparib alone) and 108% (inactive) in experiment [14] (at 5 µM, OCI-P5x cells, without rucaparib). Further, in experiment [13], the luciferase signal is 64 AU (inactive).

Source of the values: PubChem BioAssay.
